Source: PubChem BioAssay (EPA / NIEHS)
Calls of active or inactive are those of the source. How the source made its calls: active means hit-call score of the fitted dose curve at least 0.9, where 1 is the maximum; inactive means score below 0.9.

Experiment: CCTE_Padilla_ZF_Score.Spine: CCTE's 144 Hour Post-fertilization zebrafish Assay Score for Spine Malformation, Padilla Lab (AID 2284407)
Experimental: CCTE_Padilla_ZF_Phenotype_Score is a whole embryo, multiplexed assay using zebrafish ova exposed for 144 hours post fertilization on a 96-well plate.CCTE_Padilla_ZF_Score.Spine is one of one assay component(s) measured or calculated from the CCTE_Padilla_ZF_Phenotype_Score assay. It is designed to make measurements of zebrafish development as detected with brightfield microscopy of developing zebrafish embryos.Data from the assay component CCTE_Padilla_ZF_Score.Spine was analyzed into 1 assay endpoints. This assay endpoint, CCTE_Padilla_ZF_Score.Spine, was analyzed in the positive analysis fitting direction relative to DMSO as the negative control and baseline of activity. Using a type of viability reporter, gain-of-signal activity can be used to understand changes in developmentals as they relate to the whole embryo. To generalize the intended target to other relatable targets, this assay endpoint is annotated to the zebrafish development intended target family, where the subfamily is body axis morphogenesis.
Zebrafish husbandry: Wild type adult zebrafish (Danio rerio; undefined outbred stock obtained from Aquatic Research Organisms, Hampton, NH, 03842) were housed in an AAALAC-approved animal facility at 28C with a 14:10 h light: dark cycle (lights on at 08:30 h). Adult fish (2-3 females per male; density = 15-20 adults per tank) were kept in one of several 9-liter (L) flow-through colony tanks (Aquaneering Inc., San Diego, CA). All adults in a colony tank were placed in a 2 L (static) breeding tank (Aquatic Habitats, Apopka, FL) one hour prior to light onset. Typically, adults from two to three colony tanks were mated on the same day. Two hours after light onset the adults were returned to the colony tank. All embryos were gathered from each breeder tank, pooled, and placed in a 28C water bath for 2 h, followed by two washes with 0.06% bleach (v/v) in 10% Hanks' Balanced Salt Solution (13.7 mM NaCl 0.54 mM KCl, 25 uM Na2HPO4, 130 uM CaCl2 100 um MgSO4 and 420 um NaHCO3,), hereafter referred to as Hanks' solution, for 5 min in order to remove any residual bacteria or fungi. Immediately following washing, the embryos were examined, and healthy embryos were separated from dead or unfertilized eggs and moved into fresh Hanks'. Chemical exposures: Zebrafish embryos were exposed in 96-well plates. Between 6- and 8-hours post fertilization (hpf), healthy embryos (with chorions) were transferred, one embryo per well, into 96 well (0.5 mL) microtiter plates (Cell Culture-Treated, Flat-Bottom Microplate 96 well [Corning Costar, Kennebunk, ME; Cat 09-761-145]) filled with 200 uL of Hanks' solution. A random number generator was used to assign the order in which the rows of embryos were plated in 96 well plates each week. After plating, the embryos were dosed with 0.8 uL of the chemical dosing solution then immediately sealed with AlumaSeal II (Excel Scientific Inc, Victorville, CA) to prevent volatilization of the chemicals, and then placed in a leakproof secondary container. These containers were placed in an incubator maintained on a 14:10 h light: dark cycle at 26C for rearing. On 5 dpf, live larvae were gently moved out of the plate with test chemicals and into a new 96 well mesh plate (Millipore Corp., Bedford, MA) with just the Hanks' solution. Once within the mesh well plate, the animals were rinsed with 400 uL of fresh Hanks' three times, and then the plates were covered with a non-adhesive material (Microseal A, BioRad, Hercules, CA), plate lid added, and then plate sides wrapped in Parafilm (PM992, Bermis Company, Neenah, WI), and returned to the incubator. […]

SMILES	outcome
O=S(=O)(OCC(F)F)C(F)(F)F	inactive
O=C(O)C(F)(F)C(F)(F)C(F)(F)C(F)(F)C(F)(F)C(F)(F)C(F)(F)C(F)(F)C(F)(F)C(F)(F)C(F)(F)C(F)(F)C(F)(F)F	inactive
FC(F)(F)C(F)(F)C(F)(F)CI	inactive
O=C(CC(=O)C(F)(F)C(F)(F)F)C(F)(F)F	inactive
CCCCCCCCC(F)(F)C(F)(F)C(F)(F)C(F)(F)C(F)(F)C(F)(F)F	inactive
OCC(F)(F)C(F)(F)C(F)(F)C(F)(F)C(F)(F)C(F)F	inactive
C=C(C)C(=O)OCCC(F)(F)C(F)(F)C(F)(F)C(F)(F)C(F)(C(F)(F)F)C(F)(F)F	inactive
O=C(O)C(F)(F)C(F)(F)C(F)F	inactive
O=C(O)C(F)(F)C(F)(F)OC(F)(F)F	inactive
C=C(C)C(=O)OCC(F)(F)C(F)(F)C(F)(F)C(F)(F)C(F)(F)C(F)(F)C(F)(F)F	inactive
OCCCC(F)(F)C(F)(F)C(F)(F)F	inactive
OCC(F)(F)C(F)(F)C(F)(F)C(F)F	inactive
C=CC(F)(F)C(F)(F)C(F)(F)C(F)(F)C(F)(F)C(F)(F)C(F)(F)C(F)(F)F	inactive
C=C(C)C(=O)OCC(F)(F)C(F)(F)C(F)(F)F	inactive
NC(=O)C(F)(F)C(F)(F)C(F)(F)C(F)(F)F	inactive
CCO[Si](CCC(F)(F)C(F)(F)C(F)(F)C(F)(F)C(F)(F)C(F)(F)F)(OCC)OCC	inactive
C=CC(=O)OCC(F)(F)C(F)(F)C(F)(F)C(F)(F)C(F)(F)C(F)(F)C(F)(F)F	inactive
CC(C)(C)C(=O)CC(=O)C(F)(F)C(F)(F)C(F)(F)F	inactive
FC(F)(Br)C(F)(F)C(F)(F)C(F)(F)C(F)(F)C(F)(F)Br	inactive
FC(F)(F)C(F)(F)C(F)(F)C(F)(F)C(F)(F)CCI	inactive

SMILES	outcome
O=S(=O)(OCCOC(F)(F)F)C(F)(F)F	inactive
O=P(O)(O)OCCC(F)(F)C(F)(F)C(F)(F)C(F)(F)C(F)(F)C(F)(F)F	inactive
Cc1ccc(S(=O)(=O)OCC(F)(F)C(F)(F)C(F)(F)C(F)(F)C(F)(F)C(F)F)cc1	inactive
O=C(O)C(F)(F)C(F)(F)C(F)(F)F	inactive
FC(F)(F)C(F)(F)C(F)(F)C(F)(F)C(F)(F)C(F)(F)C(F)(F)I	inactive
O=C(Cl)C(F)(F)C(F)(F)C(F)(F)C(F)(F)C(F)(F)C(F)(F)C(F)(F)C(F)(F)F	inactive
O=C(O)C(F)(F)C(F)(F)F	inactive
FC(F)(F)C(F)(F)C(F)(F)C(F)(F)C(F)(F)C(F)(F)C(F)(F)Br	inactive
FC(F)(I)C(F)(F)C(F)(F)C(F)(F)I	inactive
FC(F)(F)C(F)(F)C(F)(F)C(F)(F)C(F)(F)C(F)(F)CCS	inactive
O=C(O)C(F)(F)C(F)(F)C(F)(F)C(F)(F)C(F)(F)C(F)(F)C(F)(F)C(F)(F)Cl	inactive
FC(F)(F)C(F)(F)CNCC(F)(F)C(F)(F)F	inactive
O=C(O)C(F)(F)C(F)(F)C(F)(F)C(F)(F)C(F)(F)C(F)(F)C(F)(F)C(F)(F)C(F)(F)C(F)(F)C(F)(F)C(F)(F)F	inactive
OCC(F)(F)C(F)(F)C(F)(F)F	inactive
O=C(O)C(F)(OC(F)(F)C(F)(OC(F)(F)C(F)(F)C(F)(F)F)C(F)(F)F)C(F)(F)F (stereo not given)	inactive
FC(F)(F)C(F)(F)C(F)(F)C(F)(F)C(F)(F)C(F)(F)C(F)(F)C(F)(F)F	inactive
C=CC(=O)OCC(F)(F)C(F)(F)C(F)(F)C(F)(F)COC(=O)C=C	inactive
O=C(O)C(F)(F)C(F)(F)C(F)(F)C(F)(F)C(F)(F)C(F)(F)C(F)(F)C(F)(F)C(F)(F)C(F)F	inactive
O=C(O)C(F)(OC(F)(F)C(F)(OC(F)(F)C(F)(OC(F)(F)C(F)(F)C(F)(F)F)C(F)(F)F)C(F)(F)F)C(F)(F)F (stereo not given)	inactive
FC(F)(F)C(F)(F)C(F)(F)C(F)(F)C(F)(F)C(F)(F)CC1CO1 (stereo not given)	inactive
